In PubChem BioAssay:
Calls of active or inactive are those of the source.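 The calls were made as follows, unless noted: active = NADPH fluorescence slope more negative than the mean of all samples by about 3 SD, 99.7% confidence; inactive = the rest.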

Key:
[1] = inhibitors of TNFa-induced NFkB p65 translocation, primary screen, imaging, HUVEC, MLSMR starter and 10KST1 sets (AID 438;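 active = inhibition above 20% together with a positive visual image hit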;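 also: compound added about 3h40 before a 20 min TNFalpha stimulation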;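 as to inhibition: signal is the nuclear over cytoplasmic p65 intensity ratio per well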); settings: HUVEC TNFa-induced p65 nuclear translocation; cell count: measured here: nuclei count (cytotoxicity indicator), at 2.08 µM; inhibition: at 2 µM, stronger effect = higher value, 0% TNFa-plus-vehicle, 100% no-TNFa wells
[2] = inhibitors of mutant huntingtin aggregation, primary screen, imaging, exon1htt(103Q)mCFP cells, high-content imaging (AID 483;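 active = visual image review flags a hit and inhibition of aggregation exceeds 20%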;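 also: compound exposure lasted 3 days before fixation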;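 as to nuclei count: percent of the per-plate median nuclei count of sample wells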); settings: exon1htt(103Q)mCFP cell line, aggregate imaging, at 2 µM; inhibition of aggregation: stronger effect = higher value; nuclei count: measured here: cell count, toxicity
[3] = inhibitors of E-selectin induction by TNFa, primary screen, imaging, HUVEC, immunofluorescence, MLSMR starter and 10KST1 sets (AID 487;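 active = visually confirmed hit in the image check and inhibition above 20%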;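 as to inhibition: signal is fraction of cell area covered by stained E-selectin grains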;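 as to nuclei count: 100% = median nuclei count of all wells on the same plate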); settings: HUVEC TNFalpha-induced E-selectin immunofluorescence imaging, at 2 µM; inhibition: stronger effect = higher value; nuclei count: measured here: cell number, toxicity
[4] = target: Voltage-gated potassium channel subunit beta-2 (Rattus norvegicus) (UniProt P62483); assay: KvBeta enzyme negative modulators, primary screen, biochemical, NADPH fluorescence (AID 622;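 active = fluorescence slope higher than the sample average by over 3 SD, cut at about -0.22 in these data, passing the limit was not always enough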;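 also: slope of raw intensity against log time taken from 70 to 1610 s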); settings: recombinant KvBeta, 4-cyanobenzaldehyde reduction, at 10 µM, stronger effect = higher value
Sequence of Voltage-gated potassium channel subunit beta-2 (Rattus norvegicus) (P62483 whole entry, looked up): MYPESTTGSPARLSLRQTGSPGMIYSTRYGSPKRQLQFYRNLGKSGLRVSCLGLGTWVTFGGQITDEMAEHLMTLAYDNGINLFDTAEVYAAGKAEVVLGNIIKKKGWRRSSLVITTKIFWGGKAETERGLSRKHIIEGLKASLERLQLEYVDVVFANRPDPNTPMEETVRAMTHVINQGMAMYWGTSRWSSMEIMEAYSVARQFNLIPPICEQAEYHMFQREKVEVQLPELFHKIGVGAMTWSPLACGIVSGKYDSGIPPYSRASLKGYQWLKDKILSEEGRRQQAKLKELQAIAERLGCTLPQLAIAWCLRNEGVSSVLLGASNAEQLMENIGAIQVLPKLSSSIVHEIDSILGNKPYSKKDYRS

[5] = target: Voltage-gated potassium channel subunit beta-2 (Rattus norvegicus) (UniProt P62483); assay: KvBeta positive modulators, primary screen, biochemical, NADPH fluorescence (AID 623); settings: Recombinant KvBeta, NADPH fluorescence decrease slope, 10 min; at 10 µM; stronger effect = lower value;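 also: fluorescence intensity change per second fitted from 20 to 320 s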
[6] = target: Alpha-2C adrenergic receptor (Homo sapiens) (UniProt P18825); assay: modulators of alpha2C/GIRK thallium flux, primary screen, cell-based, HEK293 alpha2C/GIRK1/2 (AID 624;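 active = fluorescence slope after compound addition differing from the mean of all screened samples at 99.7% confidence, in either direction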;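 also: slope of fluorescence ratio to pre-addition baseline per second over 15 to 24 s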); settings: thallium flux BTC fluorescence, at 10 µM, actives lie on both sides
Sequence of Alpha-2C adrenergic receptor (Homo sapiens) (P18825 whole entry, looked up): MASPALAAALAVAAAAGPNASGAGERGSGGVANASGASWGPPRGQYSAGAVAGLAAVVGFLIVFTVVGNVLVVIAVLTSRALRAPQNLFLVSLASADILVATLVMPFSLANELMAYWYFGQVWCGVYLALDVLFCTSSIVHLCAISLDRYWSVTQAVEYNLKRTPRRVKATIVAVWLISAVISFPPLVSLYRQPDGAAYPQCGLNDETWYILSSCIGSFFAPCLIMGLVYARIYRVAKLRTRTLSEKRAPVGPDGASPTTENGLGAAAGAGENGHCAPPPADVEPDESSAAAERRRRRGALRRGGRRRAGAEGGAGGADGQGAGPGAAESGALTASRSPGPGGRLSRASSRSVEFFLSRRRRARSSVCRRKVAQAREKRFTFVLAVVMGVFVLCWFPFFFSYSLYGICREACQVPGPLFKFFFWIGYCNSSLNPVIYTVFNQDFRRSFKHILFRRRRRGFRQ

[7] = inhibitors of Sendai virus-induced IRF3 signaling, primary screen, TLR/RLR signaling modifier project, cell-based, Sendai virus stimulus, luciferase, 10K MLSCN set (AID 602276;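 active = inhibition at or above 50% at 10 µM; inactive = inhibition below 50%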;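 also: firefly luciferase from ISG56 promoter only with Renilla not read in this screen; 0% = Sendai virus plus DMSO and 100% = medium plus DMSO without virus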); settings: HEK293 RL24 IRF3 luciferase reporter, at 10 µM, stronger effect = higher value
[8] = inhibitors of poly I:C-induced TLR3 signaling, primary screen, cell-based, poly I:C stimulus, luciferase, 10K MLSCN set (AID 602277;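 active = inhibition of the reporter signal at or above 50%; inactive = inhibition below 50%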); settings: HEK293-TLR3 RL24 IRF3 luciferase reporter, at 10 µM, stronger effect = higher value

Row | Structure (SMILES) | cell count [1] | inhibition [1] | inhibition of aggregation [2] | nuclei count [2] [%] | inhibition [3] | nuclei count [3] [%] | fluorescence slope [4] | NADPH fluorescence slope [5] | slope [6] | inhibition [7] | inhibition [8]
1 | Cc1ccc2cc(CN(CC3CCCO3)S(=O)(=O)c3ccc4c(c3)OCCO4)c(=O)[nH]c2c1C (centres undefined) | 478 | 2.4% (inactive) | 8.6% (inactive) | 110 | -42.1% (inactive) | 135 | -0.391 (inactive) | -8.2e-06 (inactive) | 0.00544 (inactive) | 3.97% (inactive) | -19.6% (inactive)
2 | CCOC(=O)c1ccc(-n2c(C)nc3c(cnn3-c3ccccc3C)c2=O)cc1 | 654 | 6.9% (inactive) | -46.9% (inactive) | 102 | 11.9% (inactive) | 108 | -0.543 (inactive) | -6.1e-06 (inactive) | 0.00553 (inactive) | -2.92% (inactive) | 3.65% (inactive)
3 | CC12CCC(C(=O)O)(c3nc(C#N)c(C#N)nc31)C2(C)C (centres undefined) | 437 | -4.7% (inactive) | 26.3% (inactive) | 90.9 | -15.3% (inactive) | 106 | -0.618 (inactive) | -3.8e-05 (inactive) | 0.0041 (inactive) | 15.9% (inactive) | 21.6% (inactive)
4 | CC(=O)N(c1ccc(Br)cc1)C1C=CS(=O)(=O)C1 (centres undefined) | 476 | 3.9% (inactive) | 25.9% (inactive) | 49.7 | -13.7% (inactive) | 102 | -0.551 (inactive) | -4.3e-05 (inactive) | 0.00701 (inactive) | 13.8% (inactive) | 30% (inactive)
5 | CCOP(=O)(c1ccc(N(C)C)cc1)C(O)c1c(Cl)cccc1Cl (centres undefined) | 220 | -3.5% (inactive) | 20% (inactive) | 99.5 | -64.5% (inactive) | 96.2 | -0.521 (inactive) | -3.5e-05 (inactive) | 0.00411 (inactive) | 12.4% (inactive) | 19.2% (inactive)
6 | O=C(c1ccc(Cl)cc1)N1CCCOC1 | 784 | -9.7% (inactive) | -49% (inactive) | 99.2 | -84.3% (inactive) | 111 | -0.32 (inactive) | -4.9e-05 (inactive) | 0.00521 (inactive) | 10.5% (inactive) | 18.6% (inactive)
7 | CCOC(=O)c1sc(NC(=O)c2c(C)nn(Cc3ccccc3)c2C)cc1C | 395 | -7.8% (inactive) | 42.3% (active) | 60 | -20.6% (inactive) | 106 | -0.448 (inactive) | -0.000126 (inactive) | 0.00542 (inactive) | -9.51% (inactive) | -3.87% (inactive)
8 | OCc1nc2ccccc2n1CCCOc1ccccc1 | 291 | -6% (inactive) | 11.9% (inactive) | 87 | -17.2% (inactive) | 96.5 | -0.382 (inactive) | -5.7e-05 (inactive) | 0.00561 (inactive) | -34.5% (inactive) | -119% (inactive)
9 | CN1CCN(S(=O)(=O)c2ccc(NC(=O)c3ccc(F)cc3)cc2)CC1 | 624 | 0% (inactive) | -2.2% (inactive) | 105 | -22.1% (inactive) | 85 | -0.424 (inactive) | -2.3e-05 (inactive) | 0.00505 (inactive) | 0.12% (inactive) | -12.3% (inactive)
10 | CC(CC(=O)NCc1ccccc1)C1CCCO1 (centres undefined) | 439 | -2% (inactive) | 20.9% (inactive) | 92.2 | -112% (inactive) | 114 | -0.463 (inactive) | -3.8e-06 (inactive) | 0.0065 (inactive) | -2.84% (inactive) | -9.76% (inactive)
11 | Cc1ccc2oc(=O)c3cnn(CC(=O)N4CCCCC4C)c3c2c1 (centres undefined) | 661 | 3.9% (inactive) | -4% (inactive) | 77.1 | 3.2% (inactive) | 88.1 | -0.518 (inactive) | -1.6e-05 (inactive) | 0.00597 (inactive) | 3.36% (inactive) | 23.4% (inactive)
12 | CCOC(=O)c1c(NC(=O)c2cccs2)sc2c1CCN(C(=O)OCC)C2 | 416 | -2% (inactive) | -6.8% (inactive) | 99.7 | 14.8% (inactive) | 115 | -0.192 (active) | -6.6e-05 (inactive) | 0.0082 (inactive) | 10.1% (inactive) | -1.84% (inactive)
13 | CCOC(=O)Cc1csc(NC(=O)CSc2nnc(-c3ccncc3)n2Cc2ccco2)n1 | 516 | -12.9% (inactive) | 14.5% (inactive) | 97.6 | -61.4% (inactive) | 122 | -0.595 (inactive) | -6.1e-05 (inactive) | 0.0058 (inactive) | 10.4% (inactive) | 10.6% (inactive)
14 | Clc1cccc(Cl)c1COc1ccncc1 | 353 | 4.4% (inactive) | 11.7% (inactive) | 89.4 | 7.5% (inactive) | 104 | -0.516 (inactive) | 7.2e-05 (inactive) | 0.00644 (inactive) | -16.2% (inactive) | -12% (inactive)
